Measured values from the supplement of paper PMC8728848.
About 410 targets per protein were measured; listed, in parts, are those with the strongest signals and a random draw of the rest.

Experiments:
Assay in all cases: glycan array binding signal (z-score within array); higher = stronger binding
Conditions in all cases: glycan notation: IUPAC condensed, linker removed
Gal3S6S(b1-4)GlcNAc = target: Gal3S6S(b1-4)GlcNAc
How it was run: (§1)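 The binding signal is a Z-score computed within each array. Data were drawn from 3228 arrays in the Consortium for Functional Glycomics database, restricted to those with a known protein sequence. Scores were averaged over arrays of the same protein sequence at different concentrations or buffers, and over linkers, and negative values can be taken as non-binding.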

GalNAc(a1-3)GalNAc = target: GalNAc(a1-3)GalNAc
How it was run: as §1

GalNAc(b1-4)Gal(b1-4)Glc = target: GalNAc(b1-4)Gal(b1-4)Glc
How it was run: as §1

GalNAc3S(b1-4)GlcNAc = target: GalNAc3S(b1-4)GlcNAc
How it was run: as §1

GalNAc3S(b1-4)GlcNAc3S = target: GalNAc3S(b1-4)GlcNAc3S
How it was run: as §1

[1] = target: GalNAc3S(b1-4)[Fuc(a1-3)]GlcNAc
How it was run: as §1

[2] = target: GlcNAc(a1-4)Gal(b1-4)GlcNAc(b1-3)Gal(b1-4)GlcNAc
How it was run: as §1

[3] = target: GlcNAc(a1-4)Gal(b1-4)GlcNAc(b1-3)Gal(b1-4)[Fuc(a1-3)]GlcNAc(b1-3)Gal(b1-4)[Fuc(a1-3)]GlcNAc
How it was run: as §1

[4] = target: GlcNAc(b1-2)Man(a1-3)[GlcNAc(b1-2)Man(a1-6)]Man(b1-4)GlcNAc(b1-4)GlcNAc
How it was run: as §1

[5] = target: GlcNAc(b1-2)[GlcNAc(b1-4)]Man(a1-3)[GlcNAc(b1-2)Man(a1-6)]Man(b1-4)GlcNAc(b1-4)GlcNAc
How it was run: as §1

GlcNAc(b1-3)Gal = target: GlcNAc(b1-3)Gal
How it was run: as §1

[6] = target: GlcNAc(b1-3)Gal(b1-4)GlcNAc(b1-2)Man(a1-3)[GlcNAc(b1-3)Gal(b1-4)GlcNAc(b1-2)Man(a1-6)]Man(b1-4)GlcNAc(b1-4)[Fuc(a1-6)]GlcNAc
How it was run: as §1

[7] = target: GlcNAc6S(b1-3)Gal(b1-4)GlcNAc
How it was run: as §1

Kdn(a2-3)Gal(b1-3)GalNAc = target: Kdn(a2-3)Gal(b1-3)GalNAc
How it was run: as §1

[8] = target: Man(a1-2)Man(a1-3)[Man(a1-2)Man(a1-6)]Man(a1-6)[Man(a1-3)[Man(a1-6)]Man(a1-6)]Man(b1-4)GlcNAc(b1-4)GlcNAc
How it was run: as §1

[9] = target: Man(a1-2)Man(a1-3)[Man(a1-6)]Man(a1-6)[Man(a1-2)Man(a1-3)]Man(b1-4)GlcNAc(b1-4)GlcNAc
How it was run: as §1

[10] = target: Man(a1-2)Man(a1-6)[Man(a1-3)]Man(a1-6)[Man(a1-2)Man(a1-2)Man(a1-3)]Man
How it was run: as §1

[11] = target: Man(a1-2)Man(a1-6)[Man(a1-3)]Man(a1-6)[Man(a1-2)Man(a1-2)Man(a1-3)]Man(b1-4)GlcNAc(b1-4)GlcNAc
How it was run: as §1

[12] = target: Man(a1-3)[Man(a1-6)]Man(a1-6)[Man(a1-2)Man(a1-3)]Man(b1-4)GlcNAc(b1-4)GlcNAc
How it was run: as §1

[13] = target: Man(a1-3)[Man(a1-6)]Man(a1-6)[Man(a1-3)]Man(b1-4)GlcNAc(b1-4)GlcNAc
How it was run: as §1

[14] = target: Man(a1-3)[Man(a1-6)]Man(b1-4)GlcNAc(b1-4)GlcNAc
How it was run: as §1

[15] = target: Neu5Ac(a2-3)Gal(b1-3)GlcNAc(b1-3)Gal(b1-3)GlcNAc
How it was run: as §1

[16] = target: Neu5Ac(a2-3)Gal(b1-3)[Fuc(a1-4)]GlcNAc
How it was run: as §1

[17] = target: Neu5Ac(a2-3)Gal(b1-3)[Fuc(a1-4)]GlcNAc(b1-3)Gal(b1-4)[Fuc(a1-3)]GlcNAc
How it was run: as §1

[18] = target: Neu5Ac(a2-3)Gal(b1-3)[Neu5Ac(a2-3)Gal(b1-4)]GlcNAc
How it was run: as §1

[19] = target: Neu5Ac(a2-6)Gal(b1-4)GlcNAc(b1-2)Man(a1-3)[GlcNAc(b1-2)Man(a1-6)]Man(b1-4)GlcNAc(b1-4)GlcNAc
How it was run: as §1

[20] = target: Neu5Ac(a2-6)Gal(b1-4)GlcNAc(b1-2)Man(a1-3)[Neu5Ac(a2-6)Gal(b1-4)GlcNAc(b1-2)Man(a1-6)]Man(b1-4)GlcNAc(b1-4)[Fuc(a1-6)]GlcNAc
How it was run: as §1

[21] = target: Neu5Gc(a2-8)Neu5Gc(a2-3)Gal(b1-4)GlcNAc
How it was run: as §1

[22] = target: Neu5Gc(a2-8)Neu5Gc(a2-3)Gal(b1-4)GlcNAc(b1-3)Gal(b1-4)GlcNAc
How it was run: as §1

[23] = target: Neu5Gc(a2-8)Neu5Gc(a2-6)Gal(b1-4)GlcNAc
How it was run: as §1

[24] = target: Neu5Gc(b2-6)Gal(b1-4)GlcNAc
How it was run: as §1

B1: AMA (Arum maculatun) (protein)
chain: MAKLLLLLLLPAIVGLAVPRSAAAVGSNYMLSGETLNTDGRLTNGELTLIMQVDCNLVLYHGGWQSNTANNGRDCKLTLTDFGELVIKSGTGSTVWSSGSKQSMKGNYAAVVHPEGRLVIYGPSVFKINPSGAGLNGLPLRNIPLTNNMLFSGQVLYGDGTLSARNHKLVMQGDCNMVLYGGKYGWQSNTHGNGKYCFAMLTHKGELVIRDDDFKSVWSSKSSSKQGDYVFILQDDSLAIIYGPAVFSTGSKKMISMVTN
Gal3S6S(b1-4)GlcNAc
  glycan array binding signal (z-score): -0.213
GalNAc(a1-3)GalNAc
  glycan array binding signal (z-score): -0.209
GalNAc(b1-4)Gal(b1-4)Glc
  glycan array binding signal (z-score): -0.203
GalNAc3S(b1-4)GlcNAc
  glycan array binding signal (z-score): -0.22
GalNAc3S(b1-4)GlcNAc3S
  glycan array binding signal (z-score): -0.217
[1]
  glycan array binding signal (z-score): -0.216
[2]
  glycan array binding signal (z-score): -0.205
[3]
  glycan array binding signal (z-score): -0.201
[4]
  glycan array binding signal (z-score): 6.01
[5]
  glycan array binding signal (z-score): 7.69
GlcNAc(b1-3)Gal
  glycan array binding signal (z-score): -0.211
[6]
  glycan array binding signal (z-score): 2.21
[7]
  glycan array binding signal (z-score): -0.202
Kdn(a2-3)Gal(b1-3)GalNAc
  glycan array binding signal (z-score): -0.207
[8]
  glycan array binding signal (z-score): 3.87
[9]
  glycan array binding signal (z-score): 3.3
[10]
  glycan array binding signal (z-score): -0.213
[11]
  glycan array binding signal (z-score): 4.91
[12]
  glycan array binding signal (z-score): 8.56
[13]
  glycan array binding signal (z-score): 4.09
[14]
  glycan array binding signal (z-score): 3.64
[15]
  glycan array binding signal (z-score): -0.204
[16]
  glycan array binding signal (z-score): -0.218
[17]
  glycan array binding signal (z-score): -0.226
[18]
  glycan array binding signal (z-score): 0.441
[19]
  glycan array binding signal (z-score): 0.845
[20]
  glycan array binding signal (z-score): 0.863
[21]
  glycan array binding signal (z-score): -0.22
[22]
  glycan array binding signal (z-score): -0.215
[23]
  glycan array binding signal (z-score): -0.211
[24]
  glycan array binding signal (z-score): -0.21
